# In PubChem BioAssay AID1159580 (chemical genetic matrix, 2015):
# Values joined by “and” are separate entries in the source; they are usually repeats but may differ in a detail not shown here. Equal entries are not always repeated. Among all 5,500 compounds or so, about 2,000 (36%) were called active. Inconclusive results (about 18%) are left out. No stated cut-off is given here; in the data, active means normalized growth mostly below about 0.91 (no sharp cut-off); inconclusive means no clear call, values can overlap the other calls; inactive means mostly above about 0.92. Some of the results follow.
# Assay: chemical genetic growth profiling, strain panel (AID 1159580);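 further: tested at 20 µM; growth read once vehicle control cultures reached saturation at 30 °C; 1 = growth at the plate median or of vehicle wells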
# Details: S. cerevisiae deletion strains, growth OD
smiles,measurement,setting,value
O=C(/C=C/c1ccccc1)c1ccc(O)cc1,normalized growth,"locus YAL013W, strain DEP1, stronger effect = lower value",0.736 (active)
same,normalized growth,"locus YAL021C, strain ccr4, stronger effect = lower value",0.633 (active)
same,normalized growth,"locus YAL026C, strain drs2, stronger effect = lower value",0.192 (active)
same,normalized growth,"locus YAL030W, strain snc1, stronger effect = lower value",0.247 (active)
same,normalized growth,"locus YBL061C, strain skt5, stronger effect = lower value",0.263 (active)
same,normalized growth,"locus YBR009C, strain hhf1, stronger effect = lower value",0.0771 (active)
same,normalized growth,"locus YBR021W, strain FUR4, stronger effect = lower value",0.891 (inactive)
same,normalized growth,"locus YBR023C, strain chs3, stronger effect = lower value",0.399 (active)
same,normalized growth,"locus YBR171W, strain sec66, stronger effect = lower value",0.112 (active)
same,normalized growth,"locus YBR229C, strain ROT2, stronger effect = lower value",0.887 (active)
same,normalized growth,"locus YBR231C, strain swc5, stronger effect = lower value",0.315 (active)
same,normalized growth,"locus YBR279W, strain paf1, stronger effect = lower value",0.494 (active)
same,normalized growth,"locus YCL011C, strain gbp2, stronger effect = lower value",0.1 (active)
same,normalized growth,"locus YCL016C, strain dcc1, stronger effect = lower value",0.2 (active)
same,normalized growth,"locus YCL029C, strain bik1, stronger effect = lower value",0.831 (active)
same,normalized growth,"locus YCL061C, strain MRC1, stronger effect = lower value",0.102 (active)
same,normalized growth,"locus YCL069W, strain vba3, stronger effect = lower value",0.218 (active)
same,normalized growth,"locus YCR088W, strain abp1, stronger effect = lower value",0.157 (active)
same,normalized growth,"locus YDL005C, strain med2, stronger effect = lower value",0.64 (active)
same,normalized growth,"locus YDL035C, strain GPR1, stronger effect = lower value",0.723 (active)
same,normalized growth,"locus YDL040C, strain nat1, stronger effect = lower value",0.706 (active)
same,normalized growth,"locus YDL074C, strain BRE1, stronger effect = lower value",0.593 (active)
same,normalized growth,"locus YDL101C, strain DUN1, stronger effect = lower value",0.618 (active)
same,normalized growth,"locus YDL134C, strain PPH21, stronger effect = lower value",0.661 (active)
same,normalized growth,"locus YDL185W, strain tfp1, stronger effect = lower value",0.817 (active)
same,normalized growth,"locus YDL192W, strain arf1, stronger effect = lower value",0.726 (active)
same,normalized growth,"locus YDR001C, strain nth1, stronger effect = lower value",0.316 (active)
same,normalized growth,"locus YDR069C, strain doa4, stronger effect = lower value",0.742 (active)
same,normalized growth,"locus YDR101C, strain arx1, stronger effect = lower value",0.88 (active)
same,normalized growth,"locus YDR137W, strain rgp1, stronger effect = lower value",0.198 (active)
same,normalized growth,"locus YDR150W, strain NUM1, stronger effect = lower value",0.87 (active)
same,normalized growth,"locus YDR159W, strain sac3, stronger effect = lower value",0.26 (active)
same,normalized growth,"locus YDR162C, strain NBP2, stronger effect = lower value",0.182 (active)
same,normalized growth,"locus YDR195W, strain ref2",0.22 (active)
same,normalized growth,"locus YDR297W, strain sur2, stronger effect = lower value",0.19 (active)
same,normalized growth,"locus YDR318W, strain mcm21, stronger effect = lower value",0.788 (active)
same,normalized growth,"locus YDR334W, strain swr1, stronger effect = lower value",0.185 (active)
same,normalized growth,"locus YDR335W, strain msn5, stronger effect = lower value",0.16 (active)
same,normalized growth,"locus YDR388W, stronger effect = lower value",0.863 (active)
same,normalized growth,"locus YDR392W, strain spt3, stronger effect = lower value",0.0785 (active)
same,normalized growth,"locus YDR502C, strain sam2, stronger effect = lower value",0.758 (active)
same,normalized growth,"locus YEL003W, strain gim4, stronger effect = lower value",0.0639 (active)
same,normalized growth,"locus YEL037C, strain rad23, stronger effect = lower value",0.602 (active)
same,normalized growth,"locus YEL061C, strain CIN8 (second series), stronger effect = lower value",0.0689 (active)
same,normalized growth,"locus YEL061C, strain CIN8, stronger effect = lower value",0.506 (active)
same,normalized growth,"locus YER015W, strain faa2, stronger effect = lower value",0.264 (active)
same,normalized growth,"locus YER016W, strain bim1, stronger effect = lower value",0.176 (active)
same,normalized growth,"locus YER110C, stronger effect = lower value",0.89 (active)
same,normalized growth,"locus YER111C, strain swi4, stronger effect = lower value",0.124 (active)
same,normalized growth,"locus YER155C, strain BEM2 (second series), stronger effect = lower value",0.093 (active)
same,normalized growth,"locus YER155C, strain BEM2, stronger effect = lower value",0.568 (active)
same,normalized growth,"locus YER167W, strain BCK2, stronger effect = lower value",0.74 (active)
same,normalized growth,"locus YFR010W, strain ubp6, stronger effect = lower value",0.648 (active)
same,normalized growth,"locus YGL078C, strain dbp3, stronger effect = lower value",0.926 (inactive)
same,normalized growth,"locus YGL086W, strain mad1, stronger effect = lower value",0.733 (active)
same,normalized growth,"locus YGL167C, strain pmr1, stronger effect = lower value",0.83 (active)
same,normalized growth,"locus YGL173C, strain kem1, stronger effect = lower value",0.403 (active)
same,normalized growth,"locus YGL227W, strain vid30, stronger effect = lower value",0.0651 (active)
same,normalized growth,"locus YGL240W, strain doc1, stronger effect = lower value",0.358 (active)
same,normalized growth,"locus YGL248W, strain PDE1, stronger effect = lower value",0.716 (active)
same,normalized growth,"locus YGL253W, strain hxk2, stronger effect = lower value",0.177 (active)
same,normalized growth,"locus YGR078C, strain PAC10, stronger effect = lower value",0.429 (active)
same,normalized growth,"locus YGR135W, strain pre9, stronger effect = lower value",0.771 (active)
same,normalized growth,"locus YGR229C, strain SMI1, stronger effect = lower value",0.253 (active)
same,normalized growth,"locus YGR252W, strain gcn5, stronger effect = lower value",0.648 (active)
same,normalized growth,"locus YHR013C, strain ard1, stronger effect = lower value",0.353 (active)
same,normalized growth,"locus YHR027C, strain rpn1, stronger effect = lower value",0.51 (active)
same,normalized growth,"locus YHR030C, strain SLT2, stronger effect = lower value",0.38 (active) and 0.945 (inactive)
same,normalized growth,"locus YHR079C, strain IRE1 (second series), stronger effect = lower value",0.494 (active)
same,normalized growth,"locus YHR079C, strain IRE1, stronger effect = lower value",0.788 (active)
same,normalized growth,"locus YHR094C, strain hxt1, stronger effect = lower value",0.944 (inactive)
same,normalized growth,"locus YHR129C, strain ARP1, stronger effect = lower value",0.635 (active)
same,normalized growth,"locus YHR142W, strain chs7, stronger effect = lower value",0.113 (active)
same,normalized growth,"locus YHR200W, strain rpn10, stronger effect = lower value",0.898 (active)
same,normalized growth,"locus YIL066C, strain RNR3, stronger effect = lower value",0.515 (active)
same,normalized growth,"locus YIL073C, strain SPO22, stronger effect = lower value",0.7 (inactive)
same,normalized growth,"locus YIL125W, strain kgd1, stronger effect = lower value",0.931 (active)
same,normalized growth,"locus YIR030C, strain dcg1, stronger effect = lower value",0.853 (active)
same,normalized growth,"locus YJL092W, strain hpr5, stronger effect = lower value",0.299 (active)
same,normalized growth,"locus YJL095W, strain BCK1 (second series), stronger effect = lower value",0.0714 (active)
same,normalized growth,"locus YJL095W, strain BCK1, stronger effect = lower value",0.205 (active) and 0.945 (inactive)
same,normalized growth,"locus YJL115W, strain asf1, stronger effect = lower value",0.444 (active)
same,normalized growth,"locus YJL129C, strain trk1, stronger effect = lower value",0.209 (active)
same,normalized growth,"locus YJL134W, strain LCB3, stronger effect = lower value",0.93 (inactive)
same,normalized growth,"locus YJL154C, strain vps35, stronger effect = lower value",0.678 (active)
same,normalized growth,"locus YJL164C, strain tpk1, stronger effect = lower value",0.162 (active)
same,normalized growth,"locus YJL166W, strain qcr8, stronger effect = lower value",0.0857 (active)
same,normalized growth,"locus YJL168C, strain set2, stronger effect = lower value",0.913 (active)
same,normalized growth,"locus YJL187C, strain SWE1 (second series), stronger effect = lower value",0.697 (active)
same,normalized growth,"locus YJR043C, strain POL32, stronger effect = lower value",0.597 (active)
same,normalized growth,"locus YJR066W, strain TOR1, stronger effect = lower value",0.883 (inactive)
